PubChem BioAssay (NCI)
This is part of a sample that, as a whole, favours compounds with a hit. Of some 83,000 tested, about 20% had one in any assay.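 Single-concentration screen, 48 h exposure, 96-well plates. Endpoint: percent growth. Below 10 = active.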 A number with no mark means an inactive call. Active and inactive are the calls of the source.

system: PC-3 prostate; assay: NCI-60 one-dose screen, 48 h (100 = growth as untreated, 0 = no growth, -100 = all killed); conditions: 10 µM

| Compound | growth |
| --- | --- |
| COc1cc(-c2nn3c(/C=C4/C(=O)Nc5ccccc54)c(-c4ccc(C)cc4)nc3s2)cc(OC)c1OC | 85.5% |
| CCCCC/C=C/C(=O)CCc1ccc(O)c(OC)c1 | 55.8% |
| Cc1c(Cl)cccc1NC(=O)c1sc2nc3c(cc2c1N)C(=O)CCC3 | 21.4% |
| CSc1cc(SC)ncn1 | 91% |
| O=C(Nc1ccc(CN2CCc3nc4cc(O)c(O)cc4cc32)cc1)c1ccc(Cl)c(Cl)c1 | 101% |
| COc1ccc(-c2cc(/C=C/C(=O)c3cc(OC)c(OC)c(OC)c3)[nH]n2)cc1OC | 24.7% |
| O=C1NC(=O)N(Cc2ccccc2)CC1Br (stereo unspecified) | 73.1% |
| O=C(Nc1ccncc1)C(=O)c1cn(S(=O)(=O)c2cccc(Cl)c2)c2ccccc12 | 72.4% |
| CCOC(=O)C(=Cc1ccc(Br)cc1)C(=O)OCC | -30.4% (active) |
| COc1cc(-c2cc(/C=C3\C(=O)Nc4ccc(Cl)cc43)[nH]n2)cc(OC)c1OC | -13.2% (active) |
| CC(C)(C)NC/C(=C\c1ccccc1)C(=O)c1ccccc1 | 0.348% (active) |
| Cc1cc(N(CCCNc2ccnc3cc(Cl)ccc23)Cc2cccs2)nc(Cl)n1 | 40.4% |
| Nc1nc(N)c2c(ccc3nccc32)[nH]1 | 7.39% (active) |
| CCCC(F)C(=O)O (stereo unspecified) | 90.5% |
| Cn1c(N)c(N=Nc2ccc(S(=O)(=O)Nc3nccs3)cc2)c(=O)n(C)c1=O | 90.5% |
| COc1cc(-c2cc(/C=C/C(=O)c3ccc(Cl)c(Cl)c3)[nH]n2)cc(OC)c1OC | 55% |
